This is part of a sample that, as a whole, favours compounds with a hit. Of some 83,000 tested, about 20% had one in any assay.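 Assay: single dose, 48 h. Readout: percent growth (0 = no net growth; negative = cell death). Active: <10.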 Unmarked numbers belong to inactive results. Active and inactive are the calls of the source.
How the values were obtained:
Test in all cases: NCI-60 one-dose screen, 48 h (100 = growth as untreated, 0 = no growth, -100 = all killed)
Conditions in all cases: 10 µM unless noted
[1] = system: NCI-H23 lung
[2] = system: NCI-H226 lung
[3] = system: NCI-H322M lung
[4] = system: HOP-62 NSCLC
[5] = system: NCI-H460 lung
[6] = system: HOP-92 NSCLC
[7] = system: NCI-H522 lung
[8] = system: A549/ATCC NSCLC
[9] = system: 786-0 renal
[10] = system: COLO 205 colon

SMILES | growth [1] | growth [2] | growth [3] | growth [4] | growth [5] | growth [6] | growth [7] | growth [8] | growth [9] | growth [10]
COc1ccc(Cn2cc(C#N)c(N)c2C(C)=O)cc1 | 101% | 101% | 98.8% | 104% | 104% | 87.5% | 102% | 110% | 111% | 111%
COc1ccccc1/C=C/C(=O)c1nnn(-c2ccc(F)cc2)c1C | 42.9% | 53.1% | 70.6% | 72.2% | 28.4% | 72.9% | 54% | 41.7% | 84.5% | 72.4%
Cc1ncn(-c2ccc(/C=N/Nc3ccnc4cc(Cl)ccc34)cc2)c1C | 54.1% | 94.1% | 45.5% | 102% | -52.3% (active) | -28.2% (active) | -66.2% (active) | 0.0933% (active) | -89.4% (active) | -96.5% (active)
CC(=O)/C(N=Nc1ccc2oc(=O)ccc2c1)=C(\C)O | 27.5% | 42.6% | 55.1% | 26.2% | 14.6% | 2.61% (active) | 31% | 23.6% | 37.5% | 15.2%
C#C[C@]1(O)CC[C@H]2[C@@H]3CC=C4c5sc(Nc6ncccc6C)nc5CC[C@]4(C)[C@H]3CC[C@@]21C | 9.38% (active) | 23.4% | 32.8% | 11.9% | 0.476% (active) | 20.5% | 25.9% | 21.8% | -56.2% (active) | 34.8%
CN(C)CCCOc1ccc(C(=C(c2ccccc2)C2CCCC2)c2ccc(OCCCN(C)C)cc2)cc1 | -78.8% (active) | -67.5% (active) | -97% (active) | -72.6% (active) | -62.6% (active) | -76.3% (active) | -89.8% (active) | -79.2% (active) | -80.4% (active) | -76.2% (active)
Cc1ccc(N2CCN(C3=C(Cl)C(=O)c4ncccc4C3=O)CC2)cc1 | 35.6% | 93.2% | 97.4% | 73.1% | 44.8% | 84.4% | 45.2% | 91.3% | 99.5% | 75.3%
CCCCc1nc2c(N)nc3ccccc3c2n1Cc1ccc(OC)cc1 | 60.5% | 73.3% | 92.1% | 77.4% | 63.3% | -3.74% (active) | 68.5% | 65.8% | 65.4% | 48.4%
CCOC(=O)c1c(N)c(C#N)cn1Cc1ccc(Cl)cc1Cl | 84.4% | 85.1% | 87.4% | 68.7% | 81.2% | 73.1% | 67.2% | 76.2% | 76.4% | 106%
CN1CCN(CCNc2nc(-c3cccc(NS(=O)(=O)c4cccc5c(N(C)C)cccc45)c3)cs2)CC1 | 51.9% | 66.3% | 85.8% | 82% | 70.7% | 39.7% | 69.4% | 69.6% | 60.8% | 85.6%
Cc1cc(Br)ccc1-n1cc(C#N)c(N)c1C(=O)c1ccc(Br)cc1 | 92.7% | 97.7% | 104% | 103% | 113% | 94.2% | 99.6% | 105% | 93.5% | 118%
O=C(/C=C/c1cccc(F)c1)c1cccc(OCCCCOc2cccc(C(=O)/C=C/c3cccc(F)c3)c2)c1 | 102% | 103% | 102% | 114% | 100% | 139% | 93.4% | 104% | 106% | 117%
CC1(C)C=Cc2cc(/C(N)=N/C(N)=N/c3nc4ccccc4s3)ccc2O1 | 58.3% | 5.64% (active) | 93.8% | 5.82% (active) | 52.3% | 94.2% | 91.2% | 67% | 113% | 102%
CC(=C(c1ccc(OCCCN(C)C)cc1)c1ccc(OCCCN(C)C)cc1)c1ccc(Cl)cc1 | 84.8% | 95.5% | 95.1% | 99.5% | 99.6% | 77.9% | 94.1% | 79.8% | 87.4% | 96.6%
CNC(=O)c1cc(N2CCc3cc(NC(=O)Nc4ccc(N5CCN(C)CC5)c(C(F)(F)F)c4)ccc32)ccn1 | 88.4% | 99.4% | 96.6% | 76.7% | 62.6% | 69% | 103% | 68.6% | 29.3% | 104%
O=C(N/N=C/c1cc2ccccc2nc1Cl)c1cc(-c2nc3ccccc3[nH]2)nc2ccccc12 | 96.2% | 100% | 99.9% | 97.9% | 104% | 72.4% | 83.6% | 95.1% | 85.3% | 98.3%
CCOC(=O)c1ccc(NC2=CC(=O)C(C)=C(C)C2=O)cc1 | 51% | 95.6% | 104% | 70.5% | 98.4% | 113% | 87.5% | 117% | 106% | 115%
Oc1[nH]c2ccc(Cl)cc2c1N=Nc1nc(N=Nc2c(O)[nH]c3ccc(Cl)cc23)nc(N2CCOCC2)n1 | 17.2% | 57.3% | 78.1% | 37.6% | 88.2% | 26% | 5.09% (active) | 101% | 73.7% | 48.7%
Nn1c(=O)n(-c2cccc(C(F)(F)F)c2)c(=O)c2cc(-c3ccc(F)cc3F)ccc21 | -6.15% (active) | 16.5% | 5.15% (active) | 2.28% (active) | 6.49% (active) | -35.6% (active) | -2.03% (active) | 5.13% (active) | 45.7% | 65.2%
C[C@H](Nc1ncnc2ccc(-c3cnc(Cl)c(NS(C)(=O)=O)c3)cc12)c1ccccc1 | -5.76% (active) | 1.56% (active) | -31.1% (active) | -16.3% (active) | 4.11% (active) | -11.7% (active) | -48.8% (active) | -49.8% (active) | -6.23% (active) | -93.2% (active)
Cc1ccc(/C=N/Nc2nc(Nc3ccccc3)nc(Nc3ccc(S(N)(=O)=O)cc3)n2)cc1 | 76.7% | 79.3% | 90.8% | 86.8% | 54.7% | 112% | 89.5% | 83.2% | 46.9% | 83.9%
COc1ccc(/C(=N\N=C(N)N)c2ccc(Cl)cc2)cc1OC | 87.2% | 88.6% | 79.6% | 69.1% | 78% | -0.241% (active) | 74.3% | 76.1% | 59.2% | 80%
COc1ccc([C@@H]2C(=O)N(c3cc(OC)c(OC)c(OC)c3)[C@H]2c2ccc(OC)c(O)c2)cc1 | 28.9% | 60.2% | 42.7% | 31.3% | 4.83% (active) | 25.1% | -39.4% (active) | 29% | 6.33% (active) | -79.3% (active)
CCOP(=O)(OCC)OC[C@]12CCC(C)(C)CC1C1=CC[C@@H]3[C@@]4(C)CCCNC(C)(C)[C@@H]4CC[C@@]3(C)[C@]1(C)CC2 (stereo not given in full) | 85.2% | 89% | 95.7% | 101% | 55.1% | 64.8% | 90.2% | 70.8% | 69.4% | 3.12% (active)
